Most compounds without a hit are left out; they make up all but 2.7% or so of the library.
PAX8 inh HTS: inhibitors of PAX8-driven TPO luciferase reporter, primary screen, RMG-I cells, single concentration; SteadyGlo, 24 h; inhibition, % at 12.6 µM; 360,000 tested, 1.2% active; AID 652154, 2013;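 active means mean replicate inhibition at least 60% with every replicate also reaching 60%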;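 further: luciferase light reporting Pax8 driven TPO promoter activity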
EWS-Fli inh: EWS/Fli-driven NR0B1 reporter inhibitors, primary screen, A673 cells, NR0B1 luciferase, luminescence, MLPCN library | viability-normalised | inhibition, % at 12.6 µM | 350,000 tested, 0.67% active;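 active means mean inhibition of at least 50% after viability correction, with every replicate also passing that limit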;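 further: firefly luciferase signal divided by Alamar Blue viability fluorescence both relative to DMSO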
HIV Env fusion: inhibitors of HIV-1 Env-driven cell-cell fusion, primary screen, HeLa-JRFL effector, CEM21 target cells, luciferase. inhibition, % at 12.3 µM. 360,000 tested, 1.1% active. AID 651610, 2012;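 active means mean replicate inhibition score of at least 50 and every replicate individually at or above 50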
CFTR F508del cor: F508del CFTR correction, initial screen, CFBE line, single point. CFBE cells, YFP halide quenching; stimulated with forskolin plus potentiator P3; % fluorescence drop versus neutral controls. activity (quench increase), % at 7.58 µM. 350,000 tested, 0.36% active. AID 720511, 2013;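 active means mean added fluorescence quench of at least 8% versus neutral control, with both replicates also reaching 8%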;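 further: cells transiently co-express mutant CFTR-F508del with the halide-sensitive YFP; corrector assay measuring rescue of mutant channel to the surface after 24 h compound exposure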
INS-1E GSIS act: GLuc luminescence reporter in INS-1E cells, primary screen for activators of glucose-dependent secretion of insulin | INS-1E GLuc reporter insulin secretion, 2-3 h | activation, % at 16.6 µM | 370,000 tested, 0.61% active | AID 743287, 2014;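 active means lowest replicate activation of at least 40%, so every replicate reaches that level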
PGC1a acetyl inh: inhibitors of PGC1a acetylation signal, primary screen, cell-based, U2OS, AlphaScreen, inhibitor mode | AlphaScreen anti-acetyl-lysine; with virally co-expressed GCN5 acetyltransferase | inhibition, % at 15.6 µM | 350,000 tested, 0.17% active | AID 651687, 2012;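 active means every replicate shows inhibition of at least 40%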
Large screens that a line does not name were inactive; ! = not active in a repeat; [ ] = remark or other dose.

O=C(NCC[C@@H]1CC[C@H](NC(=O)C2CCC2)[C@H](CO)O1)c1cc(Cl)cc(Cl)c1	none
COc1ccc(CN(C)C[C@@H]2OCCCC[C@@H](C)Oc3ccc(NC(=O)NC4CCCCC4)cc3C(=O)N([C@@H](C)CO)C[C@H]2C)cc1	none (no result: PAX8 inh HTS)
C[C@@H]1CN([C@H](C)CO)C(=O)c2cc(NS(=O)(=O)c3ccc(F)cc3)ccc2O[C@@H](C)CCCCO[C@H]1CN(C)S(=O)(=O)c1ccccc1	none (no result: HIV Env fusion)
CCc1nnc(NC(=O)C(c2ccccc2)c2ccccc2)s1	INS-1E GSIS act 103 (no result: PGC1a acetyl inh)
CS(=O)(=O)Nc1ccc2c(c1)[C@@H]1C[C@@H](CC(=O)NCc3ccc(-c4ccccc4)cc3)O[C@@H](CO)[C@@H]1O2	PAX8 inh HTS 82, EWS-Fli inh 57 (no result: HIV Env fusion)
C[C@H](CO)N1C[C@H](C)[C@@H](CN(C)S(=O)(=O)c2ccc(-c3ccccc3)cc2)OCc2cn(nn2)CCCC1=O	PAX8 inh HTS 76!
C[C@H](CO)N1C[C@H](C)[C@@H](CN(C)C)Oc2ccc(NS(C)(=O)=O)cc2CC1=O	none (no result: HIV Env fusion)
C[C@H]1CN([C@@H](C)CO)C(=O)CCCn2cc(nn2)CO[C@H]1CN(C)Cc1ccc2c(c1)OCCO2	none (no result: PAX8 inh HTS)
Cc1ccc(S(=O)(=O)N(C)C[C@H]2OCCCC[C@@H](C)Oc3ccc(NS(=O)(=O)c4ccc(Cl)cc4)cc3C(=O)N([C@H](C)CO)C[C@@H]2C)cc1	none
C[C@H](CO)N1C[C@H](C)[C@H](CN(C)C(=O)Nc2ccc3c(c2)OCO3)Oc2ccc(NC(=O)Cc3ccccc3)cc2C1=O	none
Cc1cc(NC(=O)c2ccc(NC(=O)C3CC3)cc2)no1	none (no result: PGC1a acetyl inh)
O=C(Nc1nc2ccccc2[nH]1)c1ccc(F)cc1	none (no result: PAX8 inh HTS, HIV Env fusion)
C[C@@H]1CN([C@@H](C)CO)C(=O)c2cccc(NC(=O)C3CC3)c2O[C@@H]1CN(C)C(=O)Nc1ccc2c(c1)OCO2	none (no result: PAX8 inh HTS)
COc1ccc(-c2c(-c3cc(OC)cc(OC)c3)n(C)c3ccc(-c4ccc5c(c4)OCCO5)cc23)cc1	HIV Env fusion 56.2 (no result: PGC1a acetyl inh)
CCOC(=O)c1c(C)[nH]c(C(=O)COC(=O)c2cnccn2)c1C	INS-1E GSIS act 70
COc1ccc(NC(=O)CNS(=O)(=O)c2ccc(Cl)cc2)cc1	none (no result: PAX8 inh HTS, EWS-Fli inh, HIV Env fusion, CFTR F508del cor, INS-1E GSIS act)
CCn1c(/C=C/N(C)c2ccccc2)[n+](CC)c2ccc(Cl)cc21	HIV Env fusion 70.3 (no result: PAX8 inh HTS, EWS-Fli inh, CFTR F508del cor)
CC1(C)CC(=O)C(C=NC2CC(C)(C)NC(C)(C)C2)=C(O)C1	INS-1E GSIS act 44 (no result: PAX8 inh HTS, EWS-Fli inh, HIV Env fusion, CFTR F508del cor)
COc1ccc(-c2cc3ccccc3oc2=O)cc1NC(=S)NC(=O)c1ccc2c(c1)OCCO2	INS-1E GSIS act 94 (no result: PAX8 inh HTS, EWS-Fli inh, CFTR F508del cor)
c1ccc2nc(-c3ccc(N4CCOCC4)cc3)ccc2c1	none (no result: PAX8 inh HTS, EWS-Fli inh, CFTR F508del cor, INS-1E GSIS act)
C[C@H](CO)N1C[C@H](C)[C@H](CN(C)Cc2ccc(C(=O)Nc3ccccc3N)cc2)Oc2ccc(NC(=O)Cc3ccccc3)cc2CC1=O	none (no result: HIV Env fusion)
CCOC(=O)CCCCCC(=O)Nc1ccc2c(c1)C(=O)N([C@@H](C)CO)C[C@H](C)[C@H](CN(C)S(=O)(=O)c1ccc(F)cc1)O2	none (no result: PAX8 inh HTS, EWS-Fli inh, HIV Env fusion, CFTR F508del cor, PGC1a acetyl inh)
COc1ccccc1-c1ccc([C@@H]2[C@@H](C#N)N(C(=O)c3cccnc3)[C@@H]2CO)cc1	none
COc1ccc(OC)c(/C=C/C(=O)OCC(=O)N2CCCC2)c1	none (no result: HIV Env fusion)
CC(=O)N(/N=C/c1cccc(C)c1)c1nc(-c2ccc(Br)cc2)cs1	INS-1E GSIS act 110 (no result: PAX8 inh HTS, EWS-Fli inh, CFTR F508del cor)
Cc1ccc(NC(=O)Cc2noc3ccccc23)c(C)c1	none (no result: EWS-Fli inh, CFTR F508del cor, PGC1a acetyl inh)
Cc1nnc(SCC(=O)Nc2nsc(-c3ccccc3)n2)s1	HIV Env fusion 57 (no result: PAX8 inh HTS, EWS-Fli inh, CFTR F508del cor)
O=C(c1ccc(F)cc1)N1CC(=O)N2[C@H](CO)[C@@H](c3ccc(C#CC4CC4)cc3)[C@@H]2C1	none (no result: HIV Env fusion)
COC(=O)[C@]12CCCCC=C1N(Cc1ccc3c(c1)OCO3)C(=O)[C@H](CC(=O)N1CCN(C(=O)c3ccco3)CC1)C2	none (no result: PGC1a acetyl inh)
CCOC(=O)c1ccccc1NS(=O)(=O)c1ccc(OCC)cc1	HIV Env fusion 63 (no result: PAX8 inh HTS, EWS-Fli inh, CFTR F508del cor)
CN(C)c1cccc(C(=O)Nc2cc(C(F)(F)F)ccc2-n2cnc3ccccc32)c1	PAX8 inh HTS 81 (no result: HIV Env fusion, INS-1E GSIS act, PGC1a acetyl inh)
O=C(Nc1ccn(CCCNC2CCN(Cc3ccccc3)CC2)c(=O)n1)OCc1ccccc1	CFTR F508del cor 9.0
COc1ccc(OCCNC(=O)/C=C/c2ccc([N+](=O)[O-])cc2)cc1	PAX8 inh HTS 107 (no result: CFTR F508del cor)
Cn1ncc2c(O/N=C(\N)c3ccc(C(F)(F)F)cc3)ncnc21	PAX8 inh HTS 92, EWS-Fli inh 68, PGC1a acetyl inh inconclusive (no result: INS-1E GSIS act)
C[C@@H]1CN([C@@H](C)CO)C(=O)c2cc(NS(=O)(=O)c3ccccc3)ccc2O[C@H]1CN(C)Cc1ccc(Oc2ccccc2)cc1	HIV Env fusion 94[16.7 µM]
COc1ccccc1-c1ccc([C@H]2[C@@H](CO)N3CCCCN(C(=O)NC4CCCC4)C[C@H]23)cc1	none (no result: HIV Env fusion)
C[C@H]1CN([C@@H](C)CO)C(=O)c2ccccc2-c2ccccc2CO[C@@H]1CN(C)Cc1ccc(Cl)c(Cl)c1	INS-1E GSIS act 42 (no result: HIV Env fusion)
O=C(c1cccnc1)N1CC2(C1)[C@H](c1ccccc1)[C@@H](CO)N2C(=O)c1cccnc1	none (no result: PAX8 inh HTS, HIV Env fusion)
C[C@@H]1CN([C@H](C)CO)C(=O)c2cc(NC(=O)Nc3ccc4c(c3)OCO4)ccc2O[C@@H](C)CCCCO[C@H]1CN(C)Cc1ccc(Cl)c(Cl)c1	HIV Env fusion 62.6[16.7 µM] (no result: PAX8 inh HTS)
C[C@H](CO)N1C[C@H](C)[C@H](CN(C)Cc2ccc(Oc3ccccc3)cc2)Oc2ccc(NC(=O)Nc3ccc(C(F)(F)F)cc3)cc2C1=O	EWS-Fli inh 56 (no result: PAX8 inh HTS, HIV Env fusion)
CCOc1ccc2c(c1)-c1c(ssc1=S)C(C)(C)N2C(=O)c1ccco1	HIV Env fusion 71 (no result: EWS-Fli inh, CFTR F508del cor, PGC1a acetyl inh)
COCCNC(=O)C1CCCN(C(=O)c2cc(-c3cccs3)oc2C)CC1 (configuration not stated)	CFTR F508del cor 13 (no result: HIV Env fusion)
Cc1cc(Br)ccc1OCCn1ccnc1	PAX8 inh HTS 73 (no result: HIV Env fusion, PGC1a acetyl inh)
CC(=O)N1CCc2c(sc(NC(=O)c3ccc([N+](=O)[O-])o3)c2C#N)C1	PAX8 inh HTS 96
O=C1O[C@H](c2ccccc2)[C@H](c2ccccc2)N2[C@H]1[C@@H](C(=O)N1CCCCCCC1)[C@]1(C(=O)Nc3ccc(C#CC4(O)CCCCCC4)cc31)[C@H]2c1ccc(OCCO)cc1	none (no result: INS-1E GSIS act, PGC1a acetyl inh)
O=C1N(c2ccccc2)C[C@@H]2C[C@@H](c3cccs3)N3CCC[C@@]123	PAX8 inh HTS 75
COc1ccc(NC(=O)N(C)C[C@@H]2Oc3cc(C#CCC(C)C)ccc3S(=O)(=O)N([C@@H](C)CO)C[C@H]2C)cc1	none (no result: HIV Env fusion)
CC(=O)Nc1ccc2cc3ccc(NC(C)=O)cc3nc2c1	CFTR F508del cor 10.0
CC1(C(=O)NCC2CCOCC2)Cc2c(-c3cccc(C(F)(F)F)c3)ccnc2O1 (configuration not stated)	EWS-Fli inh 52 (no result: INS-1E GSIS act)

Source: PubChem
